Compound activity as filed in PubChem BioAssay.
FUS suppressor: rescues growth of FUS-expressing yeast | S. cerevisiae FUS-expressing, growth rescue, OD600, 24 h | Potency, µM (top dose mostly 76.6 µM), usual class: activators | hit rate 0.24% among 390,000;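 further: plate controls were DMSO vehicle for no effect and reference control for full effect; nearly all actives have a fitted effect of over 55% in size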
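Quantitative HTS measuring growth restoration of FUS-toxic yeast. Galactose-induced cells (OD 0.005) were exposed 24hr at 30C to compounds at several concentrations, then absorbance at 600 nm was recorded.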
TDP-43 yeast inh: TDP-43 toxicity inhibition in yeast. TDP-43 expressing yeast growth rescue, BacTiter-Glo, 24 h. Potency, µM (highest dose often 46.1 µM), without a hit: at the top dose growth rescue (activation), actives largely listed as activators. hit rate 1.8% among 410,000; further: % of control where 0% means no effect; nearly all actives have a fitted effect of over 50% in size
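Yeast cells expressing TDP-43 under galactose induction are exposed to compounds for 24 hr at 30 deg C. BacTiter-Glo luminescence measures growth, so protective compounds score as activators.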
Mito fusion act: inhibitors of mitochondrial division or activators of mitochondrial fusion; S. cerevisiae fusion-defective mutant growth rescue, CellTiterGlo 48 h; hit rate 0.23% among 320,000; AID 485298; Potency, µM (highest dose often 46.1 µM), for the others: at the top dose growth rescue (activation), hits mostly activators; further: % of control where 0% means no effect; nearly all actives have a fitted effect of over 45% in size
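Growth-rescue viability read-out: after 48 h at the non-permissive 37C in glycerol/ethanol YPEG, yeast mitochondrial fusion mutants are measured by CellTiterGlo luminescence; compounds (23 nl pinned per well) restoring growth score as division inhibitors or fusion activators.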
aSyn rescue: alpha-synuclein toxicity inhibition in yeast; Yeast expressing alpha-synuclein, growth rescue, BacTiter-Glo, 24 h; hit rate 0.14% among 370,000; Potency, µM (highest dose often 46.1 µM), for inactives: top-dose growth rescue (activation), usual class: activators; further: % of control where 0% means no effect; nearly all actives have a fitted effect of over 65% in size
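Screening used galactose-induced yeast with toxic alpha-synuclein levels, exposed to compound for 24 hr at 30 deg C. Cell growth, read with BacTiter-Glo luminescence, gave the measured signal.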
Abeta yeast res: A-beta toxicity reversal in yeast; AID 1347071; yeast expressing A-beta42, growth rescue, OD600, 48 h; response scale: 0% DMSO, 100% iron-clioquinol control; hit rate 0.063% among 410,000; Potency, µM (highest dose often 46.1 µM), actives largely listed as activators; further: nearly all actives have a fitted effect of over 55% in size
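Yeast growth medium received pinned compounds, then yeast cells expressing toxic A-beta were added; plates incubated at 30 C for 48 hr. Growth read as absorbance at 600 nm, normalized to DMSO and equimolar FeCl3 plus clioquinol controls.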
Numbers without * were called inactive; i = inactive; ? = inconclusive; / = no result shown; ! = a repeat was not active; [ ] = dose if it differs, or a comment. Rows were chosen to be rich in hits. Some 2.2% of all compounds tested hit in one or more screens of this group. The call rests on the fitted dose curve; in most records, active means well fitted curve in the direction sought with a large enough effect; inconclusive means small, poorly fitted or top-dose-only effect, or another doubt; inactive means no such curve, though single readings can be large; an effect the other way counts as inactive or inconclusive. Potency means the concentration at half of the fitted maximal effect.

SMILES | FUS suppressor | TDP-43 yeast inh | Mito fusion act | aSyn rescue | Abeta yeast res
Cc1ccccc1OCCCCn1c(C2CC(=O)N(c3ccccc3Cl)C2)nc2ccccc21 (configuration not stated) | i | 11µM* | / | / | ?
CCOC(=O)C1CCN(S(=O)(=O)c2ccc(Br)c(OCC)c2)CC1 | 5.6µM* | -5% | -1% | 7% | i
CCOC(=O)c1ccc(NC(=O)c2nc[nH]c2C(=O)N[C@@H](CC(C)C)C(=O)OC(C)(C)C)cc1 | ? | 20% | 14% | 1% | i
O=[N+]([O-])c1ccc(O/N=[N+](\[O-])N2CCN(c3ccccc3)CC2)c([N+](=O)[O-])c1 | / | / | / | -43% | /
CCCn1nc(NC(=O)C2CCCO2)c2cc3cc(C)ccc3nc21 (configuration not stated) | i | 35µM* | 9% | -2% | i
O=C(NC(=S)Nc1ccccc1N1CCCC1)c1ccco1 | i | ? | -3% | -7% | i
CC(=O)Nc1cccc(OCCCOc2cccc([N+](=O)[O-])c2)c1 | / | 13µM* | / | -7% | i
Cc1ccccc1CNC(=O)CN1CCSc2ccccc21 | i | 13% | / | 1% | i
CC1(C(=O)Nc2cccc(C(F)(F)F)c2)Cc2ccccc2C(=O)O1 (configuration not stated) | i | 35µM* | / | / | i
O=C(COc1ccccc1[N+](=O)[O-])N(Cc1ccco1)c1ccccn1 | i | 21% | / | / | i
O=C1CC(c2ccco2)Cc2[nH]c(=O)c(C(=O)Nc3ccccc3)cc21 (configuration not stated) | / | / | / | 0% | /
Cc1cccc(OCc2nc(CC(=O)Nc3ccc(C)cc3C)cs2)c1 | i | 6% | / | / | i
O=C(Oc1ccc(Br)cc1C(=S)N1CCCC1)c1ccccc1F | / | 16µM* | 20% | 5% | i
COc1ccc(CNC(=O)CN2C(=O)c3cccnc3Oc3ccc(C)cc32)cc1 | i | -9% | / | / | i
Cn1cc(C(C[N+](=O)[O-])c2ccccc2)c2ccccc21 (configuration not stated) | i | 13µM* | 28% | 12% | i
C/C(=N\NC(=O)c1cc2ccccc2cc1O)c1ccccn1 | i | -26% | -25% | 10µM* | ?
c1ccc2c(-c3ccc4nncn4c3)cncc2c1 | i | 19% | / | 2% | i
O=C(Nc1ccccc1F)c1cnn2c1NC(=C1CC1)C=C2C(F)F | / | / | / | -8% | /
CCOC(=O)c1ccccc1NC(=O)N(C(C)C)C1CCN(C(C)=O)CC1 | i | 0% | / | / | i
COC(=O)[C@]12CCCCC=C1N(CCC1=CCCCC1)C(=O)[C@H](CC(=O)NCc1cccc(C(F)(F)F)c1)C2 | i | 4% | / | 22% | i
CCc1ccccc1NC(=O)c1sc2nc(C)cc(C)c2c1N | i | 18µM* | 20% | 0% | i
Cc1cc(NC(=O)COC(=O)c2c(Cl)cccc2Cl)no1 | i | 16µM* | 0% | -3% | i
Cc1cc(C)nc(Sc2ncnc3c2oc2ccccc23)n1 | i | 22µM* | -1% | 13% | i
CCOc1ccc(C2Nc3c(C)cccc3-c3cc(C)nn32)cc1 (configuration not stated) | i | 11µM* | / | / | ?
Cn1cnc2c1c(=O)n(Cc1ccccc1)c(=O)n2C | i | 16% | 2% | -2% | i
SMILES | FUS suppressor | TDP-43 yeast inh | Mito fusion act | aSyn rescue | Abeta yeast res
COc1cccc2sc(NC(=O)c3ccc4c(c3)OCCO4)nc12 | i | 30% | / | / | i
CN(C1=C(NC(=O)c2ccc(Cl)cc2)C(=O)c2ccccc2C1=O)c1ccccc1 | / | 35µM* | 3% | -5% | i
COc1ccccc1N1CCN(c2ccc(=O)n(CC(=O)Nc3ccc(F)c(F)c3)n2)CC1 | i | 2% | / | / | i
CCc1nnc(NC(=O)[C@@H]2CCCN2C(=O)c2cccs2)s1 | / | / | / | 0% | /
CCC(C)Sc1ccc(-c2nc3ccccn3c2NCc2ccccc2)cc1OC (configuration not stated) | i | -88% | / | -47% | i
CC(=O)N1CCN(CC(=O)Nc2ccccc2Sc2ccc(Cl)cc2)CC1 | / | -25% | 9% | 14% | i
Cc1nc(CS(=O)(=O)c2ccccc2)cc(Sc2ccccc2Cl)n1 | i | 32µM* | 10% | 11% | i[9.22 µM]
CCOc1nc(NC2CCCC2)nc(N2CCC(C)CC2)n1 | i | 18µM* | -12% | -15% | ?
Cc1ccccc1CN1CCc2nc(N3CCN(c4ncccn4)CC3)ncc2C1 | i | 8% | / | / | i
CCOC(=O)c1ccc(NC(=O)Nc2cc3c(cc2N2CCCC2)n(C)c(=O)n3C)cc1 | i | 13% | / | / | i
CCc1nc2c(OCC(N)=O)cccn2c1N(C)C(=O)c1cccs1 | i | 13% | / | -7% | i
CCc1c(C)sc2c1CCN(C(=O)Nc1ccccc1C(F)(F)F)C2c1ccccc1 (configuration not stated) | i | 12% | / | / | i
COCCNC(=S)N1CCC2CC1c1cc(-c3ccc4c(c3)OCO4)ccc12 (configuration not stated) | ? | 22µM* | / | 23% | ?
Cc1cc(C)nc(NS(=O)(=O)c2ccc(NC(=O)c3cccs3)cc2)n1 | i | -18% | 3% | 1% | i
COc1ccc2nc(-c3ccccc3)[nH]c2c1 | i | 18% | 4% | -18% | i
CC(C(O)c1ccc(O)cc1)N1CCC(Cc2ccccc2)CC1 (configuration not stated) | i | 15% | 16µM*! | 15% | i
CCCOc1ccc(-c2csc3ncn(Cc4ccc(C(=O)O)cc4)c(=O)c23)cc1 | i | 25µM* | 7% | -60% | i
COc1ccccc1NCC(O)COc1ccc(C(C)(C)C)cc1 (configuration not stated) | ? | -27% | -1% | ? | i
O=C(O)C1=CC(=C(c2ccc(O)c(C(=O)O)c2)c2ccc(O)c(C(=O)O)c2)C=CC1=O | / | / | 13µM* | -33% | /
Cc1ccnc(Nc2nc(-c3ccc(O)cc3)cs2)c1 | i | 13µM* | -4% | -16% | i
CC12CCC(=O)N1C(C(=O)Nc1nc(-c3ccccc3Cl)cs1)CS2 (configuration not stated) | i | 10µM* | 3% | 7% | i
CCCOc1ccc(C(=O)N(Cc2ccc(N(C)C)cc2)CC2CCCO2)cc1 (configuration not stated) | i | -5% | / | / | i
CCc1ccc(/C=C2/SC(=S)NC2=O)cc1 | / | / | ? | -25% | /
COc1ccc(NCC(O)COc2ccc(C(C)(C)C)cc2)cc1 (configuration not stated) | i | 16µM* | 5% | 24% | ?
